Measured values published in PubChem BioAssay AID489028 (Sanford-Burnham Center for Chemical Genomics, 2010).
The whole screen tested about 10,000 compounds, of which about 5,600 (56%) were called active. Rule as the data show it: active = inhibition above about 40%; inactive = the rest. So high a share suggests a set chosen from earlier hits. A selection follows.

These molecules were tested against Protein Mdm4 (Homo sapiens) + E3 ubiquitin-protein ligase Mdm2 (Homo sapiens) (UniProt O15151+Q00987) (assay: inhibition of human Mdm2/MdmX pairing – luminescence, single concentration, confirmation (AID 489028)). Conditions: Mdm2-MdmX binding, luminescent assay; at 8 µM; hits give high values.
Protein Mdm4 (Homo sapiens) + E3 ubiquitin-protein ligase Mdm2 (Homo sapiens), sequence (O15151 whole entry, looked up): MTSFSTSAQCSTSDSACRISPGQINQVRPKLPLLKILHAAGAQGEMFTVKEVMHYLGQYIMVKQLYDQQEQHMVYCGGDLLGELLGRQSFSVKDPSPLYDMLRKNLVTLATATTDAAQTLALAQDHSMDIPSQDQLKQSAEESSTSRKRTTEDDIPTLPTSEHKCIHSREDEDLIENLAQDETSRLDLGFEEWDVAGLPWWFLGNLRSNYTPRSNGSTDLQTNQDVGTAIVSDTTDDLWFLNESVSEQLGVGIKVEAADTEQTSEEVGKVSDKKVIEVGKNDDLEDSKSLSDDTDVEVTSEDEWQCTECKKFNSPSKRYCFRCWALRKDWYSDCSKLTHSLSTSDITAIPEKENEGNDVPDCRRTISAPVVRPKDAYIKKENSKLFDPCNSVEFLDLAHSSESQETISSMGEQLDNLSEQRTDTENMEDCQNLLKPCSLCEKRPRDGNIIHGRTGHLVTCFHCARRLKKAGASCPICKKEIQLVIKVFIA
Protein Mdm4 (Homo sapiens) + E3 ubiquitin-protein ligase Mdm2 (Homo sapiens), sequence (Q00987 whole entry, looked up): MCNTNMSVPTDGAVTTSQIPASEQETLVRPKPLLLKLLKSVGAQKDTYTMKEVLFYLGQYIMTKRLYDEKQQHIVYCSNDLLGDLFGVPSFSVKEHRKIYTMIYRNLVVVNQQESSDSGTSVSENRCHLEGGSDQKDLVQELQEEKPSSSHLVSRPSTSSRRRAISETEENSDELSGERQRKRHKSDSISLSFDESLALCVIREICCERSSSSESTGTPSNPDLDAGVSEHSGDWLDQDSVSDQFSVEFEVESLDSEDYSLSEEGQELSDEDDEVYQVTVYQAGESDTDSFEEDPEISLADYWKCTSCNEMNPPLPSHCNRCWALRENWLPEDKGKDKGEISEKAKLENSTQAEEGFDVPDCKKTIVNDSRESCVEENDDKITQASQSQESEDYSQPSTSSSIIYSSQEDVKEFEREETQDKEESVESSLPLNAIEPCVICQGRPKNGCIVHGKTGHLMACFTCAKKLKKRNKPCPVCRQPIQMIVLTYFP

Compound | inhibition
OC(CNCC1CCCO1)Cn1c2ccc(Br)cc2c2cc(Br)ccc21 (stereo not given) | 38% (inactive)
COc1ccccc1C(=O)NC(=S)NC12CC3CC(CC(C3)C1)C2 | 21.8% (inactive)
O=C(COc1ccccc1F)Nc1nc(-c2ccccn2)cs1 | 53.6% (active)
COc1cc([N+](=O)[O-])ccc1NC(=O)COC(=O)CCOc1ccc(C)cc1 | 21.9% (inactive)
O=C(Nc1ccc2ccccc2c1)Nc1ccc2snnc2c1 | 47.5% (active)
COc1cc(NS(=O)(=O)c2ccc3ccccc3c2)c2ncccc2c1 | 88.3% (active)
CCCCN(CCCC)CCC(O)c1cc2c(Cl)cc(Cl)cc2c2cc(C(F)(F)F)ccc12 (stereo not given) | 21.1% (inactive)
O=C1CN(c2nc(-c3ccccc3)c3cc(Br)ccc3n2)c2ccccc2N1 | 16.2% (inactive)
O=C(CCCCCn1c(=S)[nH]c2cc3c(cc2c1=O)OCO3)N1CCN(c2ccc(F)cc2)CC1 | 36.2% (inactive)
Cc1ccc(-n2[nH]c(C)c(/C=N/NC(=O)c3cccc([N+](=O)[O-])c3)c2=O)cc1C | 82.2% (active)
C=CCN(CC=C)S(=O)(=O)c1ccc(C(=O)Nc2sc3c(c2C(N)=O)CCCCC3)cc1 | 10.8% (inactive)
CC(Nc1nc(N2CCCC2)nc2ccccc12)c1ccccc1 (stereo not given) | 40.5% (active)
CC1(C)CCSC(/C=C/c2ccccc2)=N1 | 68% (active)
COc1ccc(-c2nc3cc(C)ccn3c2NC2CCCCC2)cc1SC1CCCCC1 | 19.9% (inactive)
COc1ccc(CCn2c(=N)c(C(=O)NCC3CCCO3)cc3c(=O)n4cccc(C)c4nc32)cc1OC (stereo not given) | 48.1% (active)
Cc1cccc(Nc2ccccc2C(=O)NCc2ccco2)c1C | 43.1% (active)
FC(F)(F)c1ccc(CN2C[C@@H]3C(c4ccccc4)C4(c5ccccc5)CC3(C4)[C@H]2c2ccccc2)cc1 (stereo not given in full) | 94.5% (active)
O=C(COC(=O)/C=C/c1cn(-c2ccccc2)nc1-c1cccnc1)Nc1ccc(Cl)cc1Cl | 18.3% (inactive)
Cc1ccc(-c2cccc([C@H]3[C@@H]4C=CC[C@@H](C)[C@@H]4C(=O)N3Cc3ccccc3)c2)cc1 | -5.3% (inactive)
Cc1ccccc1OCCOc1ccc([N+](=O)[O-])cc1/C=N/n1cnnc1 | 58.2% (active)
CCCCNC(=O)C(C)N(CCN(C)C)C(=O)CCCN1C(=O)NC(c2ccc(Cl)cc2)C(C(=O)OCc2ccccc2)=C1C (stereo not given) | 15.1% (inactive)
CCc1ccc(-c2cc3c(=O)n(CC(=O)NCCCN4CCN(Cc5ccccc5)CC4)nc(C)n3n2)cc1 | 55.5% (active)

Compound | inhibition
C#CCOCCOCCOCCNc1nc(N2CCN(C(=O)CCCCCCCCCCNC(=O)[C@H](CCCCN)n3cc(C)nn3)CC2)nc(N2CCN(C(=O)CCCCCCCCCCNC(=O)[C@H](CO)n3cc(CCCSC)nn3)CC2)n1 | 14% (inactive)
COC(=O)c1c(NC(=O)COc2ccc(Cl)cc2Cl)sc2c1CC(C)(C)NC2(C)C | 73.6% (active)
CCc1ccc2c(c1)C1(NN=C(c3ccccc3)S1)C(=O)N2 (stereo not given) | 53.1% (active)
Cc1nnc(N/N=C/c2ccccn2)[nH]c1=O | 86.6% (active)
COC(=O)C1=CN(C)C=C(C(=O)OC)C1c1ccc(Cl)cc1Cl | 3.05% (inactive)
CCOc1ccc2nc(Cl)c(C3CC(c4ccccc4)=NN3C(=O)c3cccs3)cc2c1 (stereo not given) | 5.3% (inactive)
COc1cccc(CNC(=O)c2nnn(CC(=O)Nc3cc(Cl)ccc3C)c2N)c1 | 62.3% (active)
Cc1ccc(OCC(O)CN2CCN(CC(O)COc3ccc(C)cc3Cl)CC2)c(Cl)c1 (stereo not given) | 35.6% (inactive)
COc1cc(SC)ccc1C(=O)Nc1nc(C)cs1 | 57.5% (active)
C=CCn1c(C)cc(C(=O)CN2C(=O)c3ccccc3C2=O)c1C | 68% (active)
COc1ccc(Nc2oc(-c3ccccc3Cl)nc2C#N)cc1 | 42.7% (active)
CCN(CC)S(=O)(=O)c1ccc(NC(=O)c2cccnc2Cl)c(NC(=O)c2cccnc2Cl)c1 | 95.8% (active)
CCC(c1nnnn1C1CCCC1)N(Cc1cccs1)Cc1cc2cccc(C)c2[nH]c1=O (stereo not given) | 13.8% (inactive)
COc1ccc2c(c1OC)C(=O)OC2Nc1nc(-c2ccccc2)cs1 (stereo not given) | 73.8% (active)
CCOC(=O)c1c(-c2cccc(C)c2)csc1NC(=O)c1c(-c2ccccc2)noc1C | 92.6% (active)
Cc1cccc(NC(=O)c2nc(S(=O)(=O)Cc3ccccc3)ncc2Cl)c1 | 95.2% (active)
Nc1ccc(C(=O)Nc2ccccc2N)cc1 | 6.25% (inactive)
COC(=O)C1=C(Nc2ccc(C)cc2)C=C(C)C(C(=O)OC)C1c1ccc(F)cc1 (stereo not given) | 53.5% (active)
Cc1ccc(Nc2cc(=O)n(C3CCCCC3)c(=O)[nH]2)cc1C | 19.4% (inactive)
Cc1c(NC(=O)CSc2cccc3cccnc23)c(=O)n(-c2ccccc2)n1C | 10.3% (inactive)
COc1ccc(CN(C)C(=O)c2cc(-c3ccc(C)cc3C)nc3ccccc23)c(OC)c1OC | 60.2% (active)
CCN(CC)c1ccc(/C=N/NC(=O)c2cnccn2)c(O)c1 | 79% (active)

Compound | inhibition
Cc1c(/C=N\NC(=O)c2cc3ccccc3o2)c2ccccc2n1C | 54.4% (active)
COc1ccc(Br)cc1C(=O)NC(=S)Nc1cc(-c2nc3ccccc3[nH]2)ccc1C | 16.8% (inactive)
Fc1ccccc1/C=C1\CCCC2=C1Nc1ncnn1C2c1ccccc1F (stereo not given) | 83% (active)
COc1ccc(OC)c(Nc2nc(-c3ccc(O)c(O)c3)cs2)c1 | 38.4% (inactive)
O=C1/C(=C/c2ccc(F)cc2)SC(=S)N1CCCC(=O)N1CCCCC1CCO (stereo not given) | 49.8% (active)
CN(C)c1ccnc2sc3c(=O)n(Cc4ccccc4)cnc3c12 | 64.7% (active)
O=C(CSc1nc2ccccc2c(=O)[nH]1)Nc1nc(-c2ccc(Br)cc2)cs1 | 47.8% (active)
Cc1[nH]c(=O)c(C(=O)/C=C/c2ccccc2)c2c1CCCC2 | 99.5% (active)
N/C(=N\OC(=O)N1c2ccccc2Sc2ccccc21)c1ccc(Br)cc1 | -3.5% (inactive)
Cn1c(=O)n(C)c2cc(C(=O)Nc3ccc4c(c3)OCO4)ccc21 | 47.6% (active)
N=c1n(CCc2ccccc2)c2ccccc2n1Cc1ccccc1F | 52.5% (active)
N#Cc1c(N)nc2c3c(sc(=N)c2c1N)NC(=O)CC3c1ccccc1Cl (stereo not given) | 2.45% (inactive)
Cc1ccc(C)c(N2CCN(C(=O)CCCCCn3c(=S)[nH]c4ccc(N5CCOCC5)cc4c3=O)CC2)c1 | 43.1% (active)
CCCC(=O)Nc1ccc(C(=O)N/N=C/c2ccc[nH]2)cc1 | 6.9% (inactive)
CCOC(=O)c1c(-c2ccc(C)cc2C)csc1NC(=O)CSc1nnnn1C | 51% (active)
CC1=C/C(=N\OS(=O)(=O)c2ccccc2)C=CC1=O | 45.8% (active)
Cc1cccc([C@@H]2[C@@H]3C(=O)N(Cc4ccccc4)C(=O)[C@@H]3[C@]3(C)C(=O)N(c4ccc(Br)cc4)C(=O)N23)c1 | 24.9% (inactive)
CCC(C)N1C(=O)S/C(=C/c2ccc(Sc3nc4ccccc4[nH]3)o2)C1=O (stereo not given) | 23.9% (inactive)
CCOC(=O)c1c(-c2ccc(C)cc2)csc1/N=C(\C)C1=C(O)c2ccccc2C1=O | 28.7% (inactive)
CSc1nc(N)c(C#N)c(-c2ccccc2Cl)c1C#N | 22.9% (inactive)
CC[C@H]1CN2CCc3cc(OC)c(OC)cc3[C@@H]2C[C@@H]1C[C@H]1NCCc2cc(OC)c(OC)cc21 | 99.8% (active)
CCc1nc(C)cn1S(=O)(=O)c1cc([N+](=O)[O-])ccc1Cl | 50.9% (active)

Compound | inhibition
CCc1ccc(CNC(=O)C2CCN(c3nnc(C)c4c(C)n(-c5ccc(C)cc5)nc34)CC2)cc1 | 56.7% (active)
CCN1/C(=C\c2ccc3ccccc3[n+]2CC)Sc2cc(C)ccc21 | 78.1% (active)
COc1ccc2nc(Nc3nc4ccc(NC(C)=O)cc4s3)sc2c1 | 35.2% (inactive)
C=CCC[C@@H](Cc1ccc(F)cc1)C(=O)O[C@H](CNC(=O)[C@H](CC=C)CC(=O)N(CCO)Cc1ccccc1)c1ccccc1 | 12.4% (inactive)
COc1cccc2cc(C(N)=O)/c(=N\NC(=O)c3ccccc3)oc12 | 44% (active)
Cc1cc(NC(=O)/C=C/C(=O)N(c2ccccc2C)C(C(=O)NC2CCCC2)c2ccc(F)cc2)no1 (stereo not given) | 70% (active)
CC(=O)Nc1ccc(S(=O)(=O)Nc2ccc(N3CCCCC3)cc2)cc1 | 3.05% (inactive)
CCn1c(/C=C/Nc2ccccc2)[n+](CC)c2ccc(C(=O)OCC(F)(F)F)cc21 | 13.1% (inactive)
O=[N+]([O-])c1c(NCCO)cc(Sc2nc3ccccc3s2)c2nonc12 | 96.7% (active)
Cc1cccn2c(=O)c3cc(C(=O)NCCN4CCOCC4)c(=N)n(Cc4cccnc4)c3nc12 | 49.2% (active)
c1ccc2c(c1)CSc1sccc1C2=C1CCNCC1 | 72.3% (active)
COc1ccc(N=Cc2c(O)[nH]c3ccccc23)cc1OC | 47% (active)
NC(N)=N/N=C/c1ccc(OCc2ccc(Cl)cc2Cl)cc1 | 99.7% (active)
CCOc1ccc(-c2cc(C(=O)N/N=C/c3ccc(O)cc3)c3ccccc3n2)cc1 | 76.8% (active)
COCCCNc1nc2c(-c3cccc(C)c3)nnn2c2ccc(Cl)cc12 | 67% (active)
CC(C)(C)Nc1nc(-c2ccccn2)nc2ccccc12 | 85.5% (active)
Cc1[nH]nc(-c2ccc(OCc3cnn(-c4ccccc4)c3)cc2O)c1Oc1ccc(Cl)cc1 | 25.5% (inactive)
Cc1ccc2nc(-c3ccncc3)cc(C(=O)Nc3ccc4c(c3)OCCO4)c2c1 | 57% (active)
COc1ccc(Cc2nnc(N/N=C/c3ccccc3O)[nH]c2=O)cc1OC | 76.2% (active)
